# Test results from PMC5540273 (PLoS ONE, 2017).
# Assays:
# Details in all cases: concentration: 1 μM, replicates: in singlicate; n = 1
# PRKD3 = tested on: PRKD3
# PRKG1 = tested on: PRKG1
# PRKG2 = tested on: PRKG2
# PRKR = tested on: T1, PRKR
# T1 construct: gene EIF2AK2
# PRKX = tested on: PRKX
# PRP4 = tested on: PRP4
# PYK2 = tested on: T2, PYK2
# T2 construct: gene PTK2B
# QSK = tested on: QSK
# RAF1 = tested on: RAF1
# RET = tested on: RET
# 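Note: KINOMEscan kinase panel screen.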
Compound,%Inh (PRKD3) [%],%Inh (PRKG1) [%],%Inh (PRKG2) [%],%Inh (PRKR) [%],%Inh (PRKX) [%],%Inh (PRP4) [%],%Inh (PYK2) [%],%Inh (QSK) [%],%Inh (RAF1) [%],%Inh (RET) [%]
COc1cccc(-c2nc(-c3ccccc3)[nH]c2-c2ccncc2)c1 [SB-610250],11,0,0,0,0,70,0,8,34,25
COc1ccc(C)c(Nc2ccnc(Nc3ccc(-c4cnc[nH]4)cc3)n2)c1.Cl [GW784041],0,0,12,0,0,0,5,0,27,0
CNc1nccc(-c2ccc3c(N)n[nH]c3c2)n1 [GSK2206003],35,25,76,8,53,32,12,0,0,80
CN(c1ccc(NC(=O)N2CCN(CCCN3CCOCC3)CC2)cc1)c1ccnc(Nc2ccc(CS(C)(=O)=O)cc2)n1.Cl [GW830899],0,0,100,0,63,0,16,0,28,6
Cl.Cl.NC(CNC(=O)c1cc(Br)c(-c2ccnc3[nH]ccc23)s1)c1ccccc1 (stereo not drawn) [GSK1322949],62,98.5,98.4,6,92.5,87,32,22,0,30
Nc1ncc(-c2cn[nH]c2)c2scc(-c3ccc4c(c3)CCN4C(=O)Cc3ccccc3)c12 [GSK2593067],11,27,0,0,21,0,9,9,0,34
O=C(Nc1n[nH]c2cc(-c3cccs3)ccc12)C1CC1 [SB-731284],7,8,22,0,0,7,0,44,9,0
CS(=O)(=O)c1cccc(CNc2nc(Nc3ccc4c(c3)CCC(=O)N4)ncc2C(F)(F)F)c1,4,0,0,0,0,30,26,0,0,90.1
COc1cc(Nc2nccc(N3CCC(NS(=O)(=O)c4ccc(NC(C)=O)cc4)CC3)n2)cc(OC)c1OC [GSK1379825],0,5,0,0,15,18,37,20,60,30
